GLP1R ag = activates the human GLP-1 receptor. Potency, µM (titrated, usually from 45.6 µM), for the others: top-dose activation, actives largely listed as activators. 380,000 tested, 0.007% active. P43220. AID 624172. HEK293 GLP-1R CRE-luciferase, luminescence, 4-6 h; cells express a hypersensitive GLP-1R form; further: % of control where 0% means no effect
HEK293 tox = cytotoxicity in counter-screen for GLP-1R inverse agonists; HEK293 cAMP-luciferase reporter cells, luminescence, 24 h; Potency, µM (top dose mostly 38.3 µM), for the others: top-dose activity change, negative = inhibition, hits mostly inhibitors; 410,000 tested, 0.13% active; AID 624418;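 further: loss of luciferase light is scored as toxicity; on the % scale 0 is the no-effect control and ±100 the full control effect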
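To flag toxic compounds, the library was rerun on cells for 24 hr at 37 deg C and 5% CO2. Viability-linked luminescence was captured 12 min after adding luciferase detection reagent.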
GLP1R inv ag = GLP-1 receptor (human) inverse agonism. P43220. HEK293 GLP-1R CRE-luciferase, luminescence, 24 h; GLP-1R form is constitutively active. Potency, µM (doses to about 38.3 µM), without a hit: at the top dose activity change, negative = inhibition, actives largely listed as inhibitors. 410,000 tested, 1.6% active. AID 624417; further: on the % scale 0 is the no-effect control and ±100 the full control effect; nearly all actives have a fitted effect of over 55% in size
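Assay principle: reduced luminescence from a cAMP-responsive reporter in HEK293 cells co-expressing a constitutively active GLP-1R. Conditions: 24 hr compound incubation, 37 deg C, 5% CO2.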
PTHR1 agonist = activates the human parathyroid hormone receptor PTHR1. 410,000 tested, 0.075% active. Q03431. Potency, µM (titrated, usually from 115 µM), for the others: at the highest dose activation, hits mostly activators. HEK293 GP2 PTHR1 cells, GloSensor cAMP luminescence, 1 h; further: nearly all actives have a fitted effect of over 55% in size
Target sequence (Q03431 whole entry, looked up): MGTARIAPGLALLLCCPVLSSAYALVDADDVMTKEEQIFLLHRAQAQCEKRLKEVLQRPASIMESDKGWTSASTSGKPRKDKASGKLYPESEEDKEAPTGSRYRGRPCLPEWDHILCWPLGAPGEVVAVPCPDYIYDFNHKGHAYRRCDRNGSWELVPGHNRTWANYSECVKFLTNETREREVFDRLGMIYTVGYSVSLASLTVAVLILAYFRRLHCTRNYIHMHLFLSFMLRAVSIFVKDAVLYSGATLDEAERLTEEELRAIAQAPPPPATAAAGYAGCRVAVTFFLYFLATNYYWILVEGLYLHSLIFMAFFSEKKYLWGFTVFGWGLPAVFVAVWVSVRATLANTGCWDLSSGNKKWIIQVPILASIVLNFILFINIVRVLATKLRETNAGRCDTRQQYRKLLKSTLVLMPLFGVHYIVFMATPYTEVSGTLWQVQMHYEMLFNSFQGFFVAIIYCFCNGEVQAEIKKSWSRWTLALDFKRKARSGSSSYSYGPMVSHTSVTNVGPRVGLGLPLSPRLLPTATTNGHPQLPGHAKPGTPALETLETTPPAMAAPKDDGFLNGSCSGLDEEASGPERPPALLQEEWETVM
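HEK-293-derived GP2 cells expressing PTHR1 and a GloSensor cAMP reporter, 3,000/well, plated overnight, given luciferin plus IBMX (each 0.5 mM as added) for 1 h at 37 °C, then compound for 1 h at 37 °C. Luminescence was read after 15 min at room temperature.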
Numbers without * were called inactive; [ ] = another dose, or the depositor's remark. Compounds with a hit are over-represented: about 1.7% of the library has one in this group of screens. The call rests on the fitted dose curve; in most records, active means well fitted curve in the direction sought with a large enough effect; inconclusive means small, poorly fitted or top-dose-only effect, or another doubt; inactive means no such curve, though single readings can be large; an effect the other way counts as inactive or inconclusive. Potency means the concentration at half of the fitted maximal effect.

For CCOC(=O)c1c(NC(=O)CSc2nnnn2-c2ccccc2OCC)sc2c1CC(C)(C)NC2(C)C the results were GLP1R ag 10%, HEK293 tox inconclusive, GLP1R inv ag 10µM* and PTHR1 agonist -34%.
`Cc1cccc(-c2nc(CN3CCCC(C(=O)NC4CCCCCC4)C3)c(C)o2)c1` (configuration not stated) gave GLP1R ag -1%, HEK293 tox inconclusive, GLP1R inv ag inconclusive and PTHR1 agonist -1%[57.5 µM].
Screening Cc1csc(NC(C)c2nc3cc(C(F)(F)F)ccc3n2CCCO)n1 (configuration not stated) returned GLP1R ag 2%, HEK293 tox 5%, GLP1R inv ag -19% and PTHR1 agonist inactive.
For O=c1cc2c(nn1Cc1ccc(Cl)cc1Cl)-c1ccccc1CC2 the results were GLP1R ag 28%, HEK293 tox 69%, GLP1R inv ag inconclusive and PTHR1 agonist -87%.
Screening Cc1ccccc1CC(=O)Nc1ccon1 returned GLP1R ag -6%, HEK293 tox -5%, GLP1R inv ag 3% and PTHR1 agonist inactive.
O=c1oc(-c2ccccc2NS(=O)(=O)c2ccc3ccccc3c2)nc2ccccc12 was read as GLP1R ag 7%, HEK293 tox 15%, GLP1R inv ag 0% and PTHR1 agonist -43%.
Screening CSc1ccccc1NC(=O)C1(C)CCN1C(=O)Cc1ccccc1Cl (configuration not stated) returned GLP1R ag -6%, HEK293 tox 3%, GLP1R inv ag -10% and PTHR1 agonist -5%.
For CC(C)c1ccc(NC(=O)N2CCN(S(=O)(=O)c3ccccc3)CC2)cc1 the results were GLP1R ag 4%, HEK293 tox -6%, GLP1R inv ag 5.6µM* and PTHR1 agonist -26%.
For COc1ccccc1CNCc1cc(Br)ccc1OC the results were GLP1R ag 2%, HEK293 tox -20%, GLP1R inv ag 6.3µM* and PTHR1 agonist -2%.
`O=C1[C@@H]2Cc3c([nH]c4ccccc34)C(c3cccc(Br)c3)N2C(=O)CN1C1CCN(Cc2ccccc2)CC1` (some centres not stated) gave GLP1R ag 4%, HEK293 tox inconclusive, GLP1R inv ag 3.2µM* and PTHR1 agonist inactive.
`CN1CCN(NC(=O)CSc2ccc(Cl)cc2Cl)CC1` gave GLP1R ag 9%, HEK293 tox -7%, GLP1R inv ag 7% and PTHR1 agonist -4%.
For NC(=S)N/N=C1\CC(c2ccc3c(c2)OCCCO3)Oc2ccc(F)cc21 (configuration not stated) the results were GLP1R ag 24%, HEK293 tox inconclusive, GLP1R inv ag 13µM* and PTHR1 agonist -21%.
Screening Cc1ccc2[nH]c3c(=O)n(CC(=O)N4CC(C)CC(C)C4)ncc3c2c1 (configuration not stated) returned GLP1R ag 5%, HEK293 tox -10%, GLP1R inv ag inconclusive and PTHR1 agonist -10%.
For CCC(=O)Nc1nnc(C(C)(C)C)s1 the results were GLP1R ag -6%, HEK293 tox 2%, GLP1R inv ag 0% and PTHR1 agonist inactive.
`COc1ccc(NC(=O)CN(C)C(=O)c2cccc(S(=O)(=O)N3CC4(C)CC3CC(C)(C)C4)c2)cc1` (configuration not stated) gave GLP1R ag 21%, HEK293 tox -22%, GLP1R inv ag 11µM* and PTHR1 agonist -25%.
For O=C(NCCC1=CCCCC1)C1COc2ccccc2O1 (configuration not stated) the results were GLP1R ag 0%, HEK293 tox 13%, GLP1R inv ag 8.9µM* and PTHR1 agonist -16%[57.5 µM].
For Cc1ccc(CSc2nc3c(c(N(C)C)n2)CCCC3)cc1 the results were GLP1R ag 5%, HEK293 tox -10%, GLP1R inv ag 11µM* and PTHR1 agonist -38%[57.5 µM].
For COc1cccc(C(=O)Nc2nnc(C(C)C)s2)c1 the results were GLP1R ag -11%, HEK293 tox 7%, GLP1R inv ag 11µM* and PTHR1 agonist -32%[57.5 µM].
Screening CN(C)CCNc1nc2sc3c(c2c(=O)n1CCc1ccccc1)CCCCC3 returned GLP1R ag 8%, HEK293 tox inconclusive, GLP1R inv ag inconclusive and PTHR1 agonist inactive.
`O=C(NNC(=O)[C@@H]1CCCC[C@@H]1C(=O)O)c1cccs1` gave GLP1R ag -2%, HEK293 tox -2%, GLP1R inv ag 16% and PTHR1 agonist inactive.
Screening COc1cc([N+](=O)[O-])ccc1NC(=O)NN1CCN(C)CC1 returned GLP1R ag -5%, HEK293 tox 11%, GLP1R inv ag 15% and PTHR1 agonist inactive.
For COC(=O)c1ccc(/C=N/OCC(=O)NC2CCCCCCC2)cc1 the results were GLP1R ag 9%, HEK293 tox -3%, GLP1R inv ag 13µM* and PTHR1 agonist inactive.
`Cc1ccc2c(c1)C(O)(c1c(C)[nH]c3ccccc13)C(=O)N2` (configuration not stated) gave GLP1R ag -8%, HEK293 tox -12%, GLP1R inv ag 3.2µM* and PTHR1 agonist -6%[57.5 µM].
For CC1CCCCN1CCCNC(=O)c1ccc2c(c1)NC(=O)CN2C (configuration not stated) the results were GLP1R ag 9%, HEK293 tox 7%, GLP1R inv ag 14% and PTHR1 agonist -20%.
`COc1ccc(CNc2oc(COc3ccccc3)nc2C#N)cc1` gave GLP1R ag 1%, HEK293 tox 9%, GLP1R inv ag 10µM* and PTHR1 agonist -94%.
COC(=O)C(=Cc1ccccc1[N+](=O)[O-])C(=O)OC was read as GLP1R ag -4%, HEK293 tox inconclusive, GLP1R inv ag 10µM* and PTHR1 agonist -94%.
Screening O=C(COc1ccccc1-c1ccccc1)N/N=C/c1ccc2ccccc2c1 returned GLP1R ag 21%, HEK293 tox inconclusive, GLP1R inv ag 1µM* and PTHR1 agonist -18%.
`C=CC[C@@H]1/C=C(\C)C[C@H](C)C[C@H](OC)[C@H]2O[C@@](O)(C(=O)C(=O)N3CCCC[C@H]3C(=O)O[C@H](/C(C)=C/[C@@H]3CC[C@@H](O)[C@H](OC)C3)[C@H](C)[C@@H](O)CC1=O)[C@H](C)C[C@@H]2OC` gave GLP1R ag -5%.
Screening Cc1sc2nc(CN3CCOCC3)[nH]c(=S)c2c1C returned GLP1R ag 8%, HEK293 tox -9%, GLP1R inv ag inconclusive and PTHR1 agonist inactive.
For Clc1ccc(CN2C3=NCCCN3c3ccccc32)c(Cl)c1 the results were GLP1R ag 3%, HEK293 tox -29%, GLP1R inv ag 8.9µM* and PTHR1 agonist -10%.
COc1ccc(C(=O)NOCc2ccccc2)cc1 was read as GLP1R ag -7%, HEK293 tox 2%, GLP1R inv ag 3.2µM* and PTHR1 agonist -9%.

High-throughput results (PubChem BioAssay)
